Assay results taken from the supplement of paper PMC10849652.
The full data set covers some 7,900 targets. This sample favours those with a hit. About 0.6% of all pairs of compound and target were hits.

What was measured:
Test in all cases: log2 fold change, soluble protein after heating vs DMSO (PISA); higher = thermal stabilisation; K562 cells, 10 uM, 30 min; active = over 0.2 and 3.5 SD of the protein, either way, in both replicates (recomputed)
[1] = compound: CN1CCN(CCOc2cc(OC3CCOCC3)c3c(Nc4c(Cl)ccc5c4OCO5)ncnc3c2)CC1 [saracatinib]
Procedure, shortened: (§1)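 Soluble protein was defined as the supernatant after 21,000xg for 90 min. It came from K562 cells at 2×10^6 cells/mL given 10 μM compound for 30 min, heated in aliquots for 3 min across 48°C-58°C, pooled, and extracted in PBS with 0.5% NP-40 at 4°C, and was quantified by TMTpro 16plex LC-MS/MS with equalised channel sums. Thermal stability against control samples, from duplicates, is reported as log2 fold change.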

[2] = compound: CN1CCN(c2nc(C3=C(c4c[nH]c5ccccc45)C(=O)NC3=O)c3ccccc3n2)CC1 [sotrastaurin]
Procedure, shortened: as §1

[3] = compound: CN1CC[C@H](c2c(O)cc(O)c3c(=O)cc(-c4ccccc4Cl)oc23)[C@H](O)C1 [alvocidib]
Procedure, shortened: as §1

[4] = compound: CN1CCc2c(c3ccccc3n2Cc2ccc(C(=O)NO)cc2)C1 [Tubastatin A]
Procedure, shortened: as §1

[5] = compound: CNC(=O)C1=CC=CC=C1NC2=NC(=NC=C2Cl)NC3=C(C=C(C=C3)N4CCOCC4)OC
Procedure, shortened: as §1

[6] = compound: CNC(=O)c1ccc(Nc2ncc(C(F)(F)F)c(NCc3nccnc3N(C)S(C)(=O)=O)n2)cc1 [defactinib]
Procedure, shortened: as §1

[7] = compound: CNCc1ccc(-c2[nH]c3cc(F)cc4c3c2CCNC4=O)cc1 [rucaparib]
Procedure, shortened: as §1

[8] = compound: CNc1nc(-c2ccc3c(N)n[nH]c3c2)cc(N2C[C@@H](C(=O)NC3CCCCC3)CC[C@H]2C)n1
Procedure, shortened: as §1

[9] = compound: COC(=O)N[C@@H](C)CNc1nccc(-c2cn(C(C)C)nc2-c2cc(Cl)cc(NS(C)(=O)=O)c2F)n1 [encorafenib]
Procedure, shortened: as §1

[10] = compound: COC(=O)[C@H](CCSC)NC(=O)C1=C(C=C(C=C1)NC[C@H](CS)N)C2=CC=CC=C2
Procedure, shortened: as §1

Measured: log2 fold change

RB1CC1 (UniProt Q8TDY2)
inactive: [1] -0.065 | [2] -0.108 | [3] -0.025 | [4] 0.117 | [5] -0.051 | [6] -0.042 | [7] 0.09 | [8] 0.049 | [9] -0.104 | [10] -0.025

RSRC1 (UniProt Q96IZ7)
inactive: [1] 0.04 | [2] 0.042 | [3] -0.027 | [4] 0.018 | [6] -0.018 | [7] -0.04 | [8] -0.004 | [9] 0.023 | [10] 0.052
active: [5] -0.215

SEC24A (UniProt O95486)
inactive: [1] 0.002 | [2] -0.055 | [3] -0.071 | [4] 0.03 | [5] 0.032 | [6] -0.013 | [7] 0.002 | [8] -0.033 | [9] 0.091 | [10] -0.009

RPL31 (UniProt P62899)
inactive: [1] -0.068 | [2] -0.003 | [3] 0.294 | [4] 0.147 | [5] 0.096 | [6] 0.282 | [7] 0.238 | [8] 0.121 | [9] 0.088 | [10] -0.052

RSF1 (UniProt Q96T23)
Chain of UniProt Q96T23 (Q96T23 whole entry, looked up): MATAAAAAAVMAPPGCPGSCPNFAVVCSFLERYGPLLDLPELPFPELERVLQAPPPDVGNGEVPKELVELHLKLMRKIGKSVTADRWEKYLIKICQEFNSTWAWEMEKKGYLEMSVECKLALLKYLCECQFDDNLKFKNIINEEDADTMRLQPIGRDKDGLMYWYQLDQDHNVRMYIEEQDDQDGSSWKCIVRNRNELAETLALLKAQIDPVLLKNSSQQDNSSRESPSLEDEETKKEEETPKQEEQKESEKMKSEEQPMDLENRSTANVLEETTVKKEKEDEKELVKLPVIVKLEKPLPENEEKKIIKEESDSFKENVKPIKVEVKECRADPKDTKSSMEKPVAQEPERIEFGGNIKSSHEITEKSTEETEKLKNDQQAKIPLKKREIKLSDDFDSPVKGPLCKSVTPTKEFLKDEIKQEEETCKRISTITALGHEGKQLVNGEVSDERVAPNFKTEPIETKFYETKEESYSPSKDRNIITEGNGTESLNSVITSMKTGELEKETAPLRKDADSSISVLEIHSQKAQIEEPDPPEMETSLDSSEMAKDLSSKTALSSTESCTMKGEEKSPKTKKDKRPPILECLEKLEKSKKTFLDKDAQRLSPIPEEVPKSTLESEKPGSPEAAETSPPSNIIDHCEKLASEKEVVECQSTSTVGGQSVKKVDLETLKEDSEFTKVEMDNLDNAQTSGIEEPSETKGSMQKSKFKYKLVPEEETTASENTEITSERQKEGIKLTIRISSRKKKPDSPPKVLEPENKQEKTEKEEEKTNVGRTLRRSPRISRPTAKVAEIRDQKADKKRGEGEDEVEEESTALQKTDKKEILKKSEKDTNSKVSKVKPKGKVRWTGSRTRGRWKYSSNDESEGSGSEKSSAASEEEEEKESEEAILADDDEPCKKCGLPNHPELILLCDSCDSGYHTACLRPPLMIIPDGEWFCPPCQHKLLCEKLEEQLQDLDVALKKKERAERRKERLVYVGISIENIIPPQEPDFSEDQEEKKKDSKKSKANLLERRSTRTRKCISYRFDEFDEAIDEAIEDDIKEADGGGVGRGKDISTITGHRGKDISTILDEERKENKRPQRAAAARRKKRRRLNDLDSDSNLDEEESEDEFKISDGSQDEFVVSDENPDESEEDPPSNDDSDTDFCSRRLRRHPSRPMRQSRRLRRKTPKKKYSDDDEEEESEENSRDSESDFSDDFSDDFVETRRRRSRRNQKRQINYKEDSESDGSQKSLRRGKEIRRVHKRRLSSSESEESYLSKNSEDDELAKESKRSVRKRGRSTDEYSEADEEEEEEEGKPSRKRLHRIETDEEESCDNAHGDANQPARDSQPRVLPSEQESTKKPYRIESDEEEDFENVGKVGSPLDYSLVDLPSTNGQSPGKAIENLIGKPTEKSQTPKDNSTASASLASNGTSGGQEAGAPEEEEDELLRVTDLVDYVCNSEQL
inactive: [1] 0 | [2] -0.209 | [3] -0.188 | [4] 0.181 | [5] 0.035 | [7] 0.026 | [8] 0.048 | [9] 0.029 | [10] -0.086
active: [6] -0.407

RPS19 (UniProt P39019)
inactive: [1] -0.024 | [2] 0.001 | [3] 0.178 | [4] 0.089 | [5] 0.07 | [6] 0.167 | [7] 0.136 | [8] 0.064 | [9] 0.028 | [10] -0.004

SCD (UniProt O00767)
inactive: [1] 0.066 | [2] 0.036 | [3] 0.049 | [4] -0.234 | [5] 0.024 | [6] 0.025 | [7] -0.006 | [8] -0.164 | [9] 0.04 | [10] 0.045

RAB3GAP2 (UniProt Q9H2M9)
inactive: [1] -0.111 | [2] -0.195 | [3] -0.013 | [4] 0.058 | [5] 0.017 | [6] -0.064 | [7] 0.205 | [8] 0.039 | [9] 0.189 | [10] -0.089

RIPK1 (UniProt Q13546)
Chain of UniProt Q13546 (Q13546 whole entry, looked up): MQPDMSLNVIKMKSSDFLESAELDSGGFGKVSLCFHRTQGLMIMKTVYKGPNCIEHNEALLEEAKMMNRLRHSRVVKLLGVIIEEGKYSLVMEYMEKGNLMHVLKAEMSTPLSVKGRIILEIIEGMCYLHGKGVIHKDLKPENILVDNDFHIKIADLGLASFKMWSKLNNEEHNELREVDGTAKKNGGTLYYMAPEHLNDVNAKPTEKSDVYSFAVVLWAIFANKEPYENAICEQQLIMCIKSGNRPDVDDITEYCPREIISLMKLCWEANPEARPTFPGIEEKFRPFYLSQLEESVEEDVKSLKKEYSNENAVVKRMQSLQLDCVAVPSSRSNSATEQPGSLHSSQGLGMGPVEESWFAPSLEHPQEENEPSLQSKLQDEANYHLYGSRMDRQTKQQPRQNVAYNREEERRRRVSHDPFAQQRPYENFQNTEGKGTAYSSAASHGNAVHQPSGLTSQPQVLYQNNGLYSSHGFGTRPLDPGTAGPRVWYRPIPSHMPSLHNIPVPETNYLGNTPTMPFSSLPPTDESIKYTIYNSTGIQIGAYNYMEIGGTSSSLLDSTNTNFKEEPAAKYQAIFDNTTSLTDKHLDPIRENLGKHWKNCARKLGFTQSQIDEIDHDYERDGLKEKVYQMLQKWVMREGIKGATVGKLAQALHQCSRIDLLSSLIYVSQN
inactive: [1] -0.197 | [2] -0.208 | [3] -0.047 | [4] 0.017 | [5] 0.191 | [6] 0.028 | [7] 0.161 | [8] 0.212 | [9] 0.073 | [10] -0.097

RAB9A (UniProt P51151)
Chain of UniProt P51151 (P51151 whole entry, looked up): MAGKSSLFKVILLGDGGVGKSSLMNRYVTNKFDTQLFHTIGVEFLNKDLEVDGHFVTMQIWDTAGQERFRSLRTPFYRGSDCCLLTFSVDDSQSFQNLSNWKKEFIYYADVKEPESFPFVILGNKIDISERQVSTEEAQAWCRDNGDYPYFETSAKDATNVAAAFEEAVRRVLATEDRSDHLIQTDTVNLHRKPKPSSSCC
inactive: [1] 0.015 | [2] 0.02 | [3] -0.04 | [4] -0.018 | [5] -0.054 | [6] 0 | [7] -0.017 | [8] -0.02 | [9] -0.012 | [10] -0.013

SCPEP1 (UniProt Q9HB40)
Chain of UniProt Q9HB40 (Q9HB40 whole entry, looked up): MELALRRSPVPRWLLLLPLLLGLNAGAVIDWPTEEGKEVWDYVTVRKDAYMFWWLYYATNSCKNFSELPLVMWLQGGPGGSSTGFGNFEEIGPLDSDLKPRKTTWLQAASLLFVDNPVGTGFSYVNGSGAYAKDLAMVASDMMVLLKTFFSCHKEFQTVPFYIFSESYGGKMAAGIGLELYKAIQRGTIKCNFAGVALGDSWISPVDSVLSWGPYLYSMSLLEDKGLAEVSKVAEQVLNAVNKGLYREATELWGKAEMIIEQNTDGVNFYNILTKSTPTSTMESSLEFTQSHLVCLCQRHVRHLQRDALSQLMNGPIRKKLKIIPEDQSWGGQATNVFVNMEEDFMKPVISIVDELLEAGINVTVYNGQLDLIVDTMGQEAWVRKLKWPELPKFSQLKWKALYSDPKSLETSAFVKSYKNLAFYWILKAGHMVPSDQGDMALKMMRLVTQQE
inactive: [1] -0.029 | [2] 0.031 | [3] -0.009 | [4] -0.012 | [5] 0.021 | [6] 0.005 | [7] 0.064 | [8] -0.022 | [9] -0.025 | [10] -0.004

RAPGEF4 (UniProt Q8WZA2)
inactive: [1] 0.045 | [2] -0.033 | [3] 0.04 | [4] 0.333 | [5] -0.114 | [6] -0.057 | [7] -0.063 | [8] 0.083 | [9] 0.059 | [10] -0.123

SLC1A5 (UniProt Q15758)
inactive: [1] 0 | [2] 0.064 | [3] -0.027 | [4] -0.023 | [5] -0.09 | [6] -0.01 | [7] -0.015 | [8] 0.033 | [9] -0.045 | [10] 0.058

SCCPDH (UniProt Q8NBX0)
inactive: [1] -0.063 | [2] 0.1 | [3] -0.057 | [4] -0.078 | [5] 0.206 | [6] 0.121 | [7] -0.081 | [8] 0.183 | [9] -0.041 | [10] 0.002

RRAGB (UniProt Q5VZM2)
inactive: [1] 0.076 | [2] 0.028 | [3] -0.029 | [4] -0.03 | [5] -0.01 | [6] -0.075 | [7] -0.009 | [8] -0.009 | [9] 0.06 | [10] 0.084

RETREG3 (UniProt Q86VR2)
Chain of UniProt Q86VR2 (Q86VR2 whole entry, looked up): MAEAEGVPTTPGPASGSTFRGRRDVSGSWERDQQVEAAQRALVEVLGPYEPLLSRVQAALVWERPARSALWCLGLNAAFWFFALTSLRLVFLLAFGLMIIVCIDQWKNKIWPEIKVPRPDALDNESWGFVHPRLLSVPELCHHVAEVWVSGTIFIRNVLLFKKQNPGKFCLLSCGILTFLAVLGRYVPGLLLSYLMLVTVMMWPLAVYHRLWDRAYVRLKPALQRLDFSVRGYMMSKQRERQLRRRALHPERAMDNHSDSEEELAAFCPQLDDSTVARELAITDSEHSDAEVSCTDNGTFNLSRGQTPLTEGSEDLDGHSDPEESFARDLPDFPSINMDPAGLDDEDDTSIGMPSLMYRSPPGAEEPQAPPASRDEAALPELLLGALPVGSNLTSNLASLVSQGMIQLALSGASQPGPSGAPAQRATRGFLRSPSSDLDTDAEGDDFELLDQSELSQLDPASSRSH
inactive: [1] 0.164 | [2] 0.035 | [3] -0.023 | [4] 0.022 | [5] 0.011 | [6] -0.015 | [7] 0.004 | [8] -0.011 | [9] -0.018 | [10] 0.032

SAFB2 (UniProt Q14151)
inactive: [1] -0.055 | [2] -0.028 | [3] 0.149 | [4] -0.048 | [5] -0.022 | [6] 0.144 | [7] 0.1 | [8] -0.067 | [9] 0.029 | [10] -0.005

RPS20 isoform 2 (UniProt P60866)
inactive: [1] -0.1 | [2] 0.019 | [3] 0.196 | [4] 0.054 | [5] 0.066 | [6] 0.216 | [7] 0.093 | [8] -0.009 | [9] 0.041 | [10] 0.001

RHOA (UniProt P61586)
Chain of UniProt P61586 (P61586 whole entry, looked up): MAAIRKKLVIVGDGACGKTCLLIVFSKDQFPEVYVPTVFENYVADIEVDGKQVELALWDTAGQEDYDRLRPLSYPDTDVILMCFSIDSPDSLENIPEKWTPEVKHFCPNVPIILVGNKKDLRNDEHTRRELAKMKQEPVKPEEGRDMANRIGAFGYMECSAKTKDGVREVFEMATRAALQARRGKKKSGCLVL
inactive: [1] 0.079 | [2] -0.025 | [3] 0.018 | [4] -0.025 | [5] -0.029 | [6] 0 | [7] 0.074 | [8] 0.012 | [9] -0.126 | [10] 0.08

RPA3 (UniProt P35244)
Chain of UniProt P35244 (P35244 whole entry, looked up): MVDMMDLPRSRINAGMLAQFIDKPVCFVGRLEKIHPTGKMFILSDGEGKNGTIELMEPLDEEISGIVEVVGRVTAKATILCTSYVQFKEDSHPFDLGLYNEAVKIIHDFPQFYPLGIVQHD
inactive: [1] 0.015 | [2] -0.014 | [3] -0.04 | [4] 0.022 | [5] 0.181 | [6] -0.054 | [7] -0.048 | [8] 0.015 | [9] 0.06 | [10] 0.014

SENP6 (UniProt Q9GZR1)
inactive: [1] 0.028 | [2] -0.008 | [3] -0.062 | [4] 0.063 | [5] -0.018 | [6] -0.131 | [7] 0.003 | [8] -0.034 | [9] 0.016 | [10] 0

SART3, A0A499FI31
inactive: [1] -0.011 | [2] -0.13 | [4] 0.035 | [5] 0.021 | [7] -0.156 | [8] -0.041 | [9] 0.025 | [10] 0.001
active: [3] -0.291 | [6] -0.448

SIK3 (UniProt H0Y4E8)
inactive: [1] 0.027 | [2] 0.157 | [3] -0.007 | [4] 0.064 | [5] -0.009 | [6] -0.072 | [7] 0.023 | [8] -0.114 | [9] 0.056 | [10] 0.01

REEP4 (UniProt Q9H6H4)
Chain of UniProt Q9H6H4 (Q9H6H4 whole entry, looked up): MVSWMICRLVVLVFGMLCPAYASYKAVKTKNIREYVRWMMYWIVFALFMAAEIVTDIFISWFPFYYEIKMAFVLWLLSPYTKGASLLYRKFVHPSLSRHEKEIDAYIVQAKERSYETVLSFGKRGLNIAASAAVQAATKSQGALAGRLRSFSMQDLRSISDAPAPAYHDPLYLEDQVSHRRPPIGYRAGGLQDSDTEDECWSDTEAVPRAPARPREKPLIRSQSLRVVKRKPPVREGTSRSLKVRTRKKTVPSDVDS
inactive: [1] 0.047 | [2] -0.068 | [3] 0.034 | [4] 0.018 | [5] -0.122 | [6] 0.008 | [7] 0.086 | [8] -0.014 | [9] -0.013 | [10] -0.01

RIOK3 (UniProt O14730)
inactive: [1] 0.029 | [2] -0.006 | [3] -0.002 | [4] 0.012 | [5] -0.029 | [6] -0.01 | [7] -0.132 | [8] -0.039 | [9] -0.02 | [10] -0.002

RSRC2 (UniProt Q7L4I2)
Chain of UniProt Q7L4I2 (Q7L4I2 whole entry, looked up): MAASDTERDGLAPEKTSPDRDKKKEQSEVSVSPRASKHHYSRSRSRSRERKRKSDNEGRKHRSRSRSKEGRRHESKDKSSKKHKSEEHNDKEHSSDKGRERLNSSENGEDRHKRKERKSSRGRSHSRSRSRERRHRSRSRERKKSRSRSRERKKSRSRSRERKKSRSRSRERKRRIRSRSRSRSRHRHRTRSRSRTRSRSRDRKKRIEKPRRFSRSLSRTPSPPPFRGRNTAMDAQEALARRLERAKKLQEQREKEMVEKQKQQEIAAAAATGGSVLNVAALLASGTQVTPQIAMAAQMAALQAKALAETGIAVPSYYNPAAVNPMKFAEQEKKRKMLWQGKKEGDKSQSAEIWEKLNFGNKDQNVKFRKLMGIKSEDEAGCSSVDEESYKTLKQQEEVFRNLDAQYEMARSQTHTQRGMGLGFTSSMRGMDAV
inactive: [1] 0.015 | [2] 0.049 | [3] 0.055 | [4] -0.055 | [5] -0.125 | [6] -0.048 | [7] -0.004 | [8] -0.016 | [9] -0.005 | [10] 0.024

SCG3 (UniProt Q8WXD2)
inactive: [1] 0.191 | [2] 0.038 | [3] 0.106 | [4] 0.021 | [5] 0.091 | [6] -0.163 | [7] 0.046 | [8] -0.113 | [9] -0.069 | [10] 0.062

SCAF8 isoform 2 (UniProt Q9UPN6)
inactive: [1] -0.078 | [2] -0.09 | [3] -0.167 | [4] 0.006 | [5] -0.085 | [6] -0.083 | [7] 0.004 | [8] 0.016 | [9] 0.018 | [10] -0.06

RPRD1B (UniProt Q9NQG5)
Chain of UniProt Q9NQG5 (Q9NQG5 whole entry, looked up): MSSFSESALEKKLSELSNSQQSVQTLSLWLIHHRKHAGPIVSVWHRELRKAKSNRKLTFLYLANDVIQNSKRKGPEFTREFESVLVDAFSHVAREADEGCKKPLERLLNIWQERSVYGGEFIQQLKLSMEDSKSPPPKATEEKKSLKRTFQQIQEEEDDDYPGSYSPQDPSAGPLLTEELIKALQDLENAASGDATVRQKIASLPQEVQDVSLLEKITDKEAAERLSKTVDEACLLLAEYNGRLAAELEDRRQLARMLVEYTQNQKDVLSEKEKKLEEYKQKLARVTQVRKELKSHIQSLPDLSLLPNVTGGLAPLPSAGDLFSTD
inactive: [1] -0.014 | [2] -0.126 | [3] -0.082 | [4] -0.039 | [5] 0.055 | [6] -0.09 | [7] -0.116 | [8] -0.011 | [9] 0.04 | [10] -0.004

RTN4IP1 (UniProt Q8WWV3)
Chain of UniProt Q8WWV3 (Q8WWV3 whole entry, looked up): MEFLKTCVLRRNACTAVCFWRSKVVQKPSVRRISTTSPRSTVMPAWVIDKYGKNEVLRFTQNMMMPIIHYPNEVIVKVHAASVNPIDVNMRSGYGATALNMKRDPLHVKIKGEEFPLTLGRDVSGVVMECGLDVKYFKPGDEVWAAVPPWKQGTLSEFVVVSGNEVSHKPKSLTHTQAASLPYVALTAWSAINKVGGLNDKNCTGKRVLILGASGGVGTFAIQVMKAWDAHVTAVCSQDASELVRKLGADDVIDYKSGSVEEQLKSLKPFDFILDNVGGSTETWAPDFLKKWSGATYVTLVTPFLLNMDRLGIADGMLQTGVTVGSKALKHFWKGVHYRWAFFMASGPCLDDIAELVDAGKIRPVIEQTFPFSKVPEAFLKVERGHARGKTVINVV
inactive: [1] -0.264 | [2] 0.43 | [3] -0.27 | [5] -0.066 | [6] -0.157 | [7] -0.178 | [8] -0.069 | [9] 0.02 | [10] 0.007
active: [4] 0.611
